# esBAF inh: inhibitors of esBAF chromatin remodeling in mouse ES cells; AID 602393; reporter increase, % at 12.5 µM; actives 2% (n = 350,000); Bmi1-luciferase knock-in reporter, 24 h; 100% = twice the neutral-well signal; in the data active = activation above about 40%; inconclusive = no clear call, values can overlap the other calls;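 note: 0% = median of the plate's neutral control wells and 100% = double that signal; a rise in the Bmi1 reporter signal indicates esBAF inhibition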
# Wnt bcat act: Wnt/beta-catenin pathway activation; Wnt/beta-catenin reporter cell assay, activator, plate reader; activation, % at 9.35 µM; actives 1.2% (n = 300,000); AID 743398; in the data active = activation above about 30%, passing the limit was not always enough; inconclusive = no clear call, values can overlap the other calls;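 note: 0% = neutral control wells and 100% = positive control wells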
# FGF22 binding: shifts melting point of recombinant human FGF22 | activity (Tm shift, normalised), % at 9.99 µM | actives 1.5% (n = 340,000) | recombinant FGF22 thermal shift, SYPRO orange fluorescence; percent of sucrose octasulfate shift, DMSO zero | AID 651658 | Q9HCT0;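 active = mean Tm shift, scaled 0 neutral to 100 positive control, at about 1.3% or above, every replicate too, limit read from the data; inconclusive = no clear call, values can overlap the other calls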
# MLL AF4-AF9 inh: MLL-AF4/AF9 protein interaction inhibition; P42568; AlphaScreen, biotin-AF4 peptide binding to FLAG-AF9; inhibition, % at 10 µM; actives 0.47% (n = 350,000); AID 651704;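 active = every replicate reaching a set inhibition limit, whatever the replicate mean, cut at about 25% in these data; inconclusive = mean inhibition reaches that limit but some replicates miss it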;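 note: 0% = plate neutral control median and 100% = total signal loss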
# Target sequence (P42568 whole entry, looked up): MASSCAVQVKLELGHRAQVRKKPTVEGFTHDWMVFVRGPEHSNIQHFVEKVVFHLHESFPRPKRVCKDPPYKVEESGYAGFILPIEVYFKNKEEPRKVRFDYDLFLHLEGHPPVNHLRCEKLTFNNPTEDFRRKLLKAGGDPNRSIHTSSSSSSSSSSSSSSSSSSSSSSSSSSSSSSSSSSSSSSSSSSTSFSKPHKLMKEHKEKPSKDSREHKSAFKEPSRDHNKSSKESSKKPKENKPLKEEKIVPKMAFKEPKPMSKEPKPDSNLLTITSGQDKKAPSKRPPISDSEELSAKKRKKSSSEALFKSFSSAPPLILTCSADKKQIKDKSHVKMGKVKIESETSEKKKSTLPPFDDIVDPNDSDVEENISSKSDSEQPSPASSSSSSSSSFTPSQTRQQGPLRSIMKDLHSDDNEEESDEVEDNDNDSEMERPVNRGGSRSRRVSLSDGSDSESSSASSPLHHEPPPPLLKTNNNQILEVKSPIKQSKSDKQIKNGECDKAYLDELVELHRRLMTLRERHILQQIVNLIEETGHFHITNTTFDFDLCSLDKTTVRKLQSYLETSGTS
# MITF TRPM1 HTS: MITF TRPM1 promoter activation in melanoma cells | activation, % at 12.5 µM | actives 0.75% (n = 300,000) | AID 588334 | SK-MEL-5 TRPM1-promoter luciferase, 24 h; % of positive control, neutral wells = 0;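 active = mean activation of at least 80% with every replicate also reaching 80%; inconclusive = mean reaches 80% but some replicate falls short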;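 note: 0% = neutral control wells and 100% = parthenolide positive control wells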
# SMARCA2 activ: SMARCA2 function activation, primary screen | actives 1% (n = 370,000) | activation, % at 9.1 µM | MG213 cells, MMTV-luciferase reporter, dexamethasone, overnight; in the data active = activation above about 7.8%;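 note: 0% = vehicle wells and 100% = reference activator wells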
# Active calls of the source: *; ? = inconclusive; . = not tested or not shown; ! = repeats disagree. Rows were chosen to be rich in hits. Some 4.3% of all compounds tested hit in one or more screens of this group.
SMILES,esBAF inh,Wnt bcat act,FGF22 binding,MLL AF4-AF9 inh,MITF TRPM1 HTS,SMARCA2 activ
O=C(N/N=C/c1cc(O)ccc1Br)c1cccnc1,-31,0,0,3,.,-3
CC1(C)Cc2c(cnn2-c2ccc(F)cc2)C(NC(=O)C2=NNC(=O)CC2)C1 (stereo not drawn),52*,-1,0,-2,31,7
COc1ccc(NC(=O)CSc2nccn2C)cc1S(N)(=O)=O,.,0,2.4*,-20,-5,3
CC#CCOCC1CNC(=O)O1 (stereo not drawn),-11,429*,0,-3,.,-2
CNC(=O)C[C@@H]1CC[C@@H]2[C@H](COc3ccc(NC(=O)c4ccccc4Cl)cc3C(=O)N2C)O1,3,.,0,-2,.,.
CCc1ccc(NC(=O)c2onc(C)c2Cl)cc1,54*,23,0,-15,43,2
Nc1nnc2cc(Cl)ccc2n1,-13,-6,44*,2,-4,-3
O=C(COc1ccccc1F)N/N=C1\CCCc2ccccc21,61*,33*,0,-10,71,2
COc1ccc2c3c(n(C)c2c1)[C@H](CO)NCC31CCN(C(=O)Nc2ccc3c(c2)OCO3)CC1,.,.,.,10,.,.
COc1ccc(CN(C)C[C@H]2OCCCC[C@H](C)Oc3ccc(NC(=O)Nc4c(C)noc4C)cc3C(=O)N([C@H](C)CO)C[C@@H]2C)cc1,0,.,-1,-1,.,.
COc1ccccc1OCCOc1ccc(/C=C2\C(=N)N3N=C(S(C)(=O)=O)SC3=NC2=O)cc1,2,0,2.1*,-12,11,0
NS(=O)(=O)c1cccc(C(=O)NC2CCSc3ccccc32)c1 (stereo not drawn),-4,0,0,1,-1,-4
CCOC(=O)c1ccc(NC(=O)N2CCCCCC2)cc1,17,37*,0,-8,98*,5
Cc1ccc2c(c1)COc1c3ccc(C(=O)NC(C)C)cc3nn1-2,84*,46*,0,.,89*,3
COc1ccc2c3c(n(C)c2c1)[C@@H](CO)N(Cc1ccc2c(c1)OCO2)CC31CN(C(=O)C2CC2)C1,.,.,0,11,.,.
Cc1cccc(-c2nnc(-c3ccccc3)o2)c1,-41,.,.,.,49,5
COc1ccc(-c2cc(C(F)F)n3ncc(C(=O)Nc4cc(C)on4)c3n2)cc1,.,-11,43*,-4,-35,1
O=C(COc1ccccc1)Nc1nnc(C23CC4CC(CC(C4)C2)C3)s1,48*,24,0,3,.,0
O=C(NN=C1CCCC1)c1n[nH]c2c1CCC2,.,2,0,-1,21,-1
O=[N+]([O-])c1ccc(Sc2cccc3cccnc23)c([N+](=O)[O-])c1,12,22,0,-6,-76,-11
Cc1ccc(OCc2ccc([N+](=O)[O-])cc2)c([N+](=O)[O-])n1,.,33*,0,-2,139*,2
CS(=O)(=O)c1ccc(Cl)c(NC(=O)COC(=O)CNC(=O)c2ccccc2)c1,-5,-20,44*,-11,1,-6
COc1cc(-c2ccc3c(=O)c4ccccc4sc3c2)cc(OC)c1OC,47*,3,0,-3,65,1
O=C(Nc1ccc2c(c1)OCCO2)c1cc(F)c(F)cc1Cl,15,18,0,-6,?,5
Cc1ccc(NC(=O)c2cc(N(C)C)ccc2[P+](=O)O)cc1,45*,13,0,-2,55,5
SMILES,esBAF inh,Wnt bcat act,FGF22 binding,MLL AF4-AF9 inh,MITF TRPM1 HTS,SMARCA2 activ
S=C(Nc1ccc(Nc2ccccc2)cc1)Nc1ccccn1,.,-1,43*,10,0,-2
C[C@@H]1CN([C@@H](C)CO)C(=O)c2cccc(NC(=O)C3CCCCC3)c2O[C@H]1CN(C)Cc1ccc(-c2ccccc2)cc1,0,.,.,.,.,.
S=C(Nc1ccccc1)Nc1ccccn1,20,0,0,0,.,0
Nc1nc2nn(-c3ccccc3)nc2c(=O)[nH]1,-22,16,0,-3,49,5
COc1ccc(C(=O)/C=C/c2ccc3c(c2)OCCO3)cc1,7,15,0,.,13,0
CC1CC1C(=O)OCc1cc(=O)n2cc(Br)ccc2n1 (stereo not drawn),47*,41*,.,.,80,3
O=C(N/N=C/c1ccccc1O)C1SCCCS1,.,0,0,-4,-2,-1
C[C@@H](NC(=O)[C@H]1[C@H](CO)[C@H]2Cn3c(cccc3=O)[C@H]2N1CCC(F)(F)F)c1ccccc1,1,.,0,0,.,.
CCOC(=O)c1c(C)[nH]c(N=Nc2cccc(OC)c2)c1C,66*,45*,0,22,130*,0
Cc1cccc(NC(=O)c2cc(-c3cc(Cl)ccc3O)n[nH]2)c1,71*,.,.,.,108*,.
CC(C)C(NC(=O)OCc1ccccc1)C(=O)O (stereo not drawn),-10,4,.,.,6,1
O=C(c1ccccc1)N1C[C@H]2[C@@H](c3ccccc31)[C@@H](CO)N2C(=O)c1ccccn1,1,.,0,-3,.,.
CC[C@@]1(C(=O)OC)N[C@H](CN(C)C(=O)c2ccc(C)cc2)[C@@H]2C(=O)N(C)C(=O)[C@@H]21,-6,-1,44*,-11,8,-2
COc1ccc(C(=O)Nc2ccc3c(c2)nc(CCNC(=O)c2ccco2)n3C)cc1,48*,16,0,-2,37,5
O=C(NC(=O)N1CCN(c2ccccc2)CC1)c1ccc(Cl)cc1,49*,.,.,.,.,6
O=C(O)c1cccc([N+](=O)[O-])c1C(=O)Nc1ccc2ccccc2c1,12,10,-1,4,-7,2
COc1ccc(NC(=O)Nc2ccc(N(C)C)cc2)cc1,19,65*,.,.,67,1
COc1ccc(/C=C/C(=O)NC(=S)N2CCN(c3ccccc3OC)CC2)cc1,77*,22,0,-1,.,-2
COc1cc(Cl)c(C)cc1NC(=O)CCN1C(=O)NC(C)(C)C1=O,-2,1,43*,-2,-23,0
CCCc1ccc(-c2cc(NC(=O)CSc3n[nH]c(N)n3)n(-c3ccccc3)n2)cc1,64*,.,.,.,?,3
Cc1cc2nc(CO)[nH]c2cc1C,9,2,0,-1,1,2
O=C(Nc1ccccc1C(F)(F)F)c1cc2ccccc2o1,52*,14,0,3,56,2
Cc1noc(C)c1NC(=O)N(C)C[C@@H]1Oc2ccc(NS(=O)(=O)c3ccc(F)cc3)cc2C(=O)N([C@H](C)CO)C[C@@H]1C,2,.,0,-1,.,.
O=C(C[C@@H]1CC[C@H]2[C@@H](COC[C@@H](O)CN2C(=O)c2cc(Cl)cc(Cl)c2)O1)N1CCc2ccccc2C1,-4,.,0,2,.,.
COc1ccc(NC(=O)N(C)C[C@@H]2Oc3ccc(NS(=O)(=O)c4cccs4)cc3C(=O)N([C@@H](C)CO)C[C@H]2C)cc1,-5,.,0,-5,.,.
Nc1ccc(C(=O)C(=O)c2ccc(N)cc2)cc1,5,-3,0,4,-6,2
O=C(CSCc1ccccc1Cl)N1CCN(c2ccccn2)CC1,58*,.,.,.,41,3
CC1CC1C(=O)Nc1nc2ccc(Cl)cc2s1 (stereo not drawn),.,54*,0,2,5,-2

# Assay outcomes (PubChem BioAssay)
